In PubChem BioAssay:
Where “and” joins values, the source holds several entries; their conditions need not be identical. Identical values can stand only once.

Assay: growth inhibition of BT084 medulloblastoma cells, cell-based, ICGC_MB145, cisplatin and BGB IC40 combos (AID 1671461);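 note: cells exposed to drugs for 96 hours; 0% = vehicle DMSO and 100% = high DMSO full killing control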
Conditions: drug combinations, cisplatin combination, at 0.5 µM, stronger effect = higher value

Row | SMILES | inhibition
1 | COc1ccccc1S(=O)(=O)Nc1ccc2c(c1)CN(C)C(=O)N2 | -9.06%
2 | Cc1cc(C#N)cc(C)c1Oc1nc(Nc2ccc(C#N)cc2)nc(N)c1Br | -20.9%
3 | Nc1ncn(C2OC(CO)C(O)C2O)c(=O)n1 (stereo not drawn) | -8.96%
4 | Cc1cc(C)c(Nc2ccnc(Nc3ccc(C#N)cc3)n2)c(C)c1 | -23.4%
5 | COc1ccc(CC(N)C(=O)NC2C(CO)OC(n3cnc4c(N(C)C)ncnc43)C2O)cc1 (stereo not drawn) | 43% and 48.9%
6 | O=c1ccn(C2OC(CO)C(O)C2O)c(=O)[nH]1 (stereo not drawn) | -2.3% and -6.58%
7 | CC=C1NC(=O)C2CSSCCC=CC(CC(=O)NC(C(C)C)C(=O)N2)OC(=O)C(C(C)C)NC1=O (stereo not drawn) | 102% and 101%
8 | CN(C)CC(=O)Nc1ccc2[nH]c(=O)c3ccccc3c2c1 | -11% and 0.828% and -68.7%
9 | CC1OC(n2cc(F)c(=O)[nH]c2=O)C(O)C1O (stereo not drawn) | -18.2%
10 | Nc1ccn(C2OC(CO)C(O)C2(F)F)c(=O)n1 (stereo not drawn) | 30.6% and 26.6% and 14.1%
11 | Cc1cn(C2CC(N=[N+]=[N-])C(CO)O2)c(=O)[nH]c1=O (stereo not drawn) | -20.4% and -7.03%
12 | CC(C=CC(=O)NO)=CC(C)C(=O)c1ccc(N(C)C)cc1 (stereo not drawn) | 101%
13 | NC(=S)NN=Cc1ncccc1N | -29.3%
14 | CC(C)(C#N)c1ccc(N2C(=O)OCc3cnc4ccc(-c5cnc6ccccc6c5)cc4c32)cc1 | -2.27%
15 | CC1CN(c2c(F)c(N)c3c(=O)c(C(=O)O)cn(C4CC4)c3c2F)CC(C)N1 (stereo not drawn) | -28.7%
16 | CCCCN(Cc1ccc(C(=O)NO)cc1)C(=O)Nc1ccccc1 | 19.3% and 17.8%
17 | O=c1[nH]cnc2c1ncn2C1OC(CO)C(O)C1O (stereo not drawn) | -2.01% and -52.6%
18 | Cc1cc(C=CC#N)cc(C)c1Nc1ccnc(Nc2ccc(C#N)cc2)n1 | -6.25%
